Source: PubChem (National Center for Advancing Translational Sciences (NCATS))
An excerpt weighted towards active compounds, which were near 12% of everything screened.
G9a inh: G9a (human) methyltransferase inhibition | Q96KQ7 | G9a H3K9 monomethylation, AlphaScreen, 2 h | Potency, µM (top dose mostly 102 µM), without a hit: top-dose activity, negative = inhibition, usual class: inhibitors | 350,000 compounds, 8.8% hits | AID 504332; note: % is set by controls: 0 for no effect and ±100 for the full control effect; nearly all actives have a fitted effect of over 75% in size
Target sequence (Q96KQ7 913-1193 limits assumed): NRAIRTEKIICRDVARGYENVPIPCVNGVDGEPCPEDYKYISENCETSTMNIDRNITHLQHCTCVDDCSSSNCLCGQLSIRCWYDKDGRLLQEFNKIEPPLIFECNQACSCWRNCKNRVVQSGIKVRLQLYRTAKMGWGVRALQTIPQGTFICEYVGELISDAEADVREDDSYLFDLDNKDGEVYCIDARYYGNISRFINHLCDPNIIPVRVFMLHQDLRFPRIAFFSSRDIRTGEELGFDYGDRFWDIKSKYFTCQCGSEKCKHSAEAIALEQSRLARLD
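AlphaScreen read-out: biotin-H3K9 peptide (500 nM) methylation by 20 nM enzyme with 20 uM SAM, 2 h at room temperature after 15 min compound preincubation; anti-monomethyl H3K9 antibody plus donor/acceptor beads, 10 min dark.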
BAZ2B block: blocks human BAZ2B | AlphaScreen BAZ2B-H3K14Ac peptide displacement | Potency, µM (series often up to 114 µM), for the others: at the top dose activity change, negative = inhibition, most hits filed as inhibitors | 360,000 compounds, 4.4% hits | AID 504333; note: % is set by controls: 0 for no effect and ±100 for the full control effect; nearly all actives have a fitted effect of over 60% in size
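Protein-peptide AlphaScreen: BAZ2B 50 nM, b-H3K14Ac 50 nM, 1x PBS pH 7.4 + 0.01% Tween-20. Preincubation 30 min RT; cpd 30 min RT (top 110 uM); beads 20 min RT, light-protected.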
TDP1 inh: TDP1 (human) enzyme inhibition; 350,000 compounds, 0.28% hits; AID 485290; recombinant TDP1, AlphaScreen DNA substrate cleavage; Potency, µM (doses to about 130 µM), without a hit: at the top dose activity change, negative = inhibition, actives largely listed as inhibitors; Q9NUW8; note: % is set by controls: 0 for no effect and ±100 for the full control effect; nearly all actives have a fitted effect of over 40% in size
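Recombinant E. coli-expressed Tdp1 (1 nM) preincubated with compound 15 min at RT, then 5'-biotin/3'-phosphotyrosine-FITC DNA substrate (15 nM) added for 5 min. AlphaScreen beads (10 ug/ml) added, 10 min RT; tyrosine-FITC cleavage read as signal loss.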
HP1b chromo inh: blocks HP1-beta chromodomain binding to methylated histone tails; P83916; AlphaScreen HP1-beta / biotin-H3K9me3 peptide binding; Potency, µM (titrated, usually from 114 µM), for the others: at the top dose activity change, negative = inhibition, most hits filed as inhibitors; 390,000 compounds, 0.56% hits; note: nearly all actives have a fitted effect of over 70% in size
Target sequence (P83916 whole entry, looked up): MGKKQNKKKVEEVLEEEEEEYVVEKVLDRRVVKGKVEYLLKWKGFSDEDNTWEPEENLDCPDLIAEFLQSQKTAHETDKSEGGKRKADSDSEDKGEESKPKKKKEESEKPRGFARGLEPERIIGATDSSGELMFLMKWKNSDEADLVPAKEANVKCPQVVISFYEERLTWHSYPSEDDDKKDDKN
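AlphaScreen: HP1-beta (50 nM) preformed 30 min with biotin-H3(1-18)K9me3 peptide (50 nM) in PBS pH 7.4, 0.01% Tween-20. Compound added for 30 min at RT, then streptavidin donor/nickel chelate acceptor beads (10 ug/mL) for 30 min.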
JMJD2A Tudor inh: inhibitors of human JMJD2A Tudor domain; O75164; AlphaScreen JMJD2A-Tudor / H3K4me3 peptide binding; Potency, µM (titrated, usually from 114 µM), without a hit: at the top dose activity change, negative = inhibition, usual class: inhibitors; 390,000 compounds, 4.4% hits; note: % is set by controls: 0 for no effect and ±100 for the full control effect; nearly all actives have a fitted effect of over 50% in size
Sfp PPTase inh: blocks B. subtilis Sfp PPTase activity; Q9F4F7; Biochemical Sfp PPTase activity, qHTS; Potency, µM, for the others: largest response in the series, negative = inhibition, actives largely listed as inhibitors; 310,000 compounds, 3.5% hits; AID 1490;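 note: the enzyme is Sfp with the accession as filed and its product quenches rhodamine fluorescence; 0% = enzyme reaction without inhibitor and -100% = no enzyme wells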
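Sfp 15 nM + cpd, 15 min RT; start w/ rhodamine-CoA 5 uM, BHQ-2-YbbR 12.5 uM (final); 50 mM Hepes pH 7.6, 10 mM MgCl2, 0.01% NP-40, 0.01% BSA; read 525/598 nm at 0 and 30 min.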
* hit, by the source's call; [ ] = remark or other dose. Calls come from the whole dose curve; as a rule, active = well fitted curve in the direction sought with a large enough effect; inconclusive = small, poorly fitted or top-dose-only effect, or another doubt; inactive = no such curve, though single readings can be large; an effect the other way counts as inactive or inconclusive. Potency is the fitted concentration of half-maximal effect.

Screening C=CCNC(=O)COC(=O)c1c2c(nc3ccccc13)CCC2 returned G9a inh 40µM*, BAZ2B block 50µM*, HP1b chromo inh inconclusive, JMJD2A Tudor inh 28µM* and Sfp PPTase inh 7%.
`CCOc1ccccc1N(C)C(=O)c1sc2nc3n(c(=O)c2c1C)CCCC3` gave G9a inh inconclusive, BAZ2B block 50µM*, TDP1 inh 8%, HP1b chromo inh 97% and JMJD2A Tudor inh -21%.
`Cc1cc(F)ccc1NC(=O)Cn1c(C)csc1=O` gave G9a inh inconclusive, BAZ2B block 9%, TDP1 inh 0%, HP1b chromo inh 51% and JMJD2A Tudor inh -11%.
`COc1ccccc1CN(C)C(=O)C(NC(=O)Cc1cccc2ccccc12)C(C)C` (stereo not given) gave G9a inh 7.9µM*, BAZ2B block -9%, TDP1 inh -1%, HP1b chromo inh 9%[57 µM], JMJD2A Tudor inh -28% and Sfp PPTase inh 10%.
Cc1ccc(-n2nc(C)c3c2OC(N)=C(C#N)C3c2ccncc2)cc1 (stereo not given) was read as G9a inh 45µM*, BAZ2B block -11%, TDP1 inh 8%, HP1b chromo inh 1%, JMJD2A Tudor inh inconclusive and Sfp PPTase inh 3%.
`Cc1cc2ncn(-c3ncccc3[N+](=O)[O-])c2cc1C` gave G9a inh 11µM*, BAZ2B block 89µM*, TDP1 inh 15%, HP1b chromo inh -2%, JMJD2A Tudor inh inconclusive and Sfp PPTase inh 40µM*.
Screening C=CCn1c(O)c(N=NC(=O)OCC)c2ccccc21 returned G9a inh 12%[59 µM], BAZ2B block -27%, TDP1 inh 0%, HP1b chromo inh 18%, JMJD2A Tudor inh -18% and Sfp PPTase inh 2%.
`CC(C)(C)c1ccc(C(=O)NCC(=O)OC(C(=O)Nc2cc(C(F)(F)F)ccc2Cl)c2ccccc2)cc1` (stereo not given) gave TDP1 inh 0% and JMJD2A Tudor inh -21%.
Screening CCc1nnc(SCC(=O)Nc2ccc(N3CCOCC3)cc2)o1 returned G9a inh -1%[12.7 µM], BAZ2B block 4%, TDP1 inh 2%, HP1b chromo inh 10%, JMJD2A Tudor inh -12% and Sfp PPTase inh 8%.
For Brc1ccc(CSc2nnc(-c3ccco3)o2)cc1 the results were G9a inh 83%, BAZ2B block 68%, TDP1 inh -4%, HP1b chromo inh 140%, JMJD2A Tudor inh 76% and Sfp PPTase inh 56µM*.
O=C(NCCC1CCCCN1S(=O)(=O)c1ccccc1)C(=O)NC1CCCC1 (stereo not given) was read as G9a inh -2%[0.501 µM], BAZ2B block -4%, TDP1 inh 1%, HP1b chromo inh 28% and JMJD2A Tudor inh -7%.
COc1ccc(OC)c(C(=O)COC(=O)c2cccnc2Cl)c1 was read as G9a inh 1%, BAZ2B block 10%, TDP1 inh 4%, HP1b chromo inh 56%, JMJD2A Tudor inh -7%[11.4 µM] and Sfp PPTase inh 4%.
For COc1cccc([C@@H]2CC=C(C(=O)O)[C@H](c3ccc(Br)cc3)N2S(=O)(=O)c2ccc(C)cc2)c1 the results were TDP1 inh 2%, HP1b chromo inh 16% and JMJD2A Tudor inh -8%.
For CCc1ccc2c(CN3CCc4cc(OC)c(OC)cc4C3)cc(=O)oc2c1 the results were G9a inh 8.9µM*, BAZ2B block -37%, TDP1 inh 3%, HP1b chromo inh 33%, JMJD2A Tudor inh -16% and Sfp PPTase inh -6%.
CN(C(=O)CSc1n[nH]c(-c2cccs2)n1)C1CCS(=O)(=O)C1 (stereo not given) was read as G9a inh 50µM*, BAZ2B block 28%, TDP1 inh 0%[0.505 µM], HP1b chromo inh 32% and JMJD2A Tudor inh -12%.
For COC(=O)C(C)N1C(=O)S/C(=C/c2cc(C)n(-c3ccccn3)c2C)C1=O (stereo not given) the results were G9a inh inconclusive, BAZ2B block inconclusive, TDP1 inh 4%, HP1b chromo inh 20%, JMJD2A Tudor inh -28% and Sfp PPTase inh 2%.
Screening CCCN=C1N(C)C[C@@H]2[C@@H]3C(=O)N(Cc4ccccc4)C(=O)[C@@H]3[C@](CC)(C(=O)OC)N12 returned HP1b chromo inh 13% and JMJD2A Tudor inh -35%.
For O=c1c2ccccc2c(-c2ccccc2)nn1-c1cc(Cl)ccc1[N+](=O)[O-] the results were G9a inh -8%[59 µM], BAZ2B block inconclusive, TDP1 inh 9%, HP1b chromo inh -11%, JMJD2A Tudor inh -29%[11.4 µM] and Sfp PPTase inh 14%.
Screening S=c1[nH]nc(-c2n[nH]c3c2CCC3)n1/N=C/C=C/c1ccco1 returned BAZ2B block inconclusive, HP1b chromo inh -12%, JMJD2A Tudor inh 5µM* and Sfp PPTase inh 11µM*.
For CCOC(=O)c1c(-c2cccs2)csc1NC(=O)CN1CCOCC1 the results were G9a inh 11%[59 µM], BAZ2B block -6%, TDP1 inh 3%, HP1b chromo inh 37%, JMJD2A Tudor inh 13% and Sfp PPTase inh -21%.
For N#Cc1c(SCC(=O)Nc2nncs2)sc2c(O)cc(=O)[nH]c12 the results were G9a inh inconclusive, BAZ2B block 10µM*, HP1b chromo inh inconclusive, JMJD2A Tudor inh 25µM* and Sfp PPTase inh 14µM*.
Screening COC(=O)c1ccc(N2NC(=O)/C(=C/c3cc(OC)c(O)c(OC)c3)C2=O)cc1 returned G9a inh 2.8µM*, BAZ2B block 45µM*, HP1b chromo inh inconclusive, JMJD2A Tudor inh inconclusive and Sfp PPTase inh -28%.
For COc1cccc(C(=O)Nc2nc3nc(-c4ccccc4)cc(=O)n3[nH]2)c1 the results were G9a inh -12%[59 µM], BAZ2B block -5%, TDP1 inh 5%, HP1b chromo inh 9% and JMJD2A Tudor inh -16%.
Screening COc1cccc(C(=O)N2CCN(Cc3ccccc3[N+](=O)[O-])CC2)c1 returned G9a inh 11µM*, BAZ2B block inconclusive, TDP1 inh -6%, HP1b chromo inh inconclusive, JMJD2A Tudor inh 22µM* and Sfp PPTase inh -9%.
Screening O=C(Cc1c(F)cccc1Cl)NNC(=S)Nc1ccc(S(=O)(=O)Nc2ncccn2)cc1 returned G9a inh 28µM*, BAZ2B block -4%, TDP1 inh -2%, HP1b chromo inh 41%, JMJD2A Tudor inh -18% and Sfp PPTase inh 11%.
For ClC/C=C/CCl the results were TDP1 inh 18%.
